This is one part of a sample in which hits are shown more often than they occur.
HTT ATP protect = qHTS Multiplex Assay to Identify Dual Action Probes in a Cell Model of Huntington: Cytoprotection (ATP); PC12 HTT-Q103 induced, cytoprotection, ATP luminescence, 40 h; Potency, µM (series often up to 56.4 µM), most hits filed as activators; 230,000 compounds, 0.14% hits; also: nearly all actives have a fitted effect of over 45% in size
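PC12 cells stably carrying ecdysone-inducible Htt exon 1 (Q103)–GFP were induced with 100 nM tebufenozide (final) alongside library compounds in a dose series. Cytoprotection was scored as retained ATP by ATPlite luminescence.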
HTT aggregate = qHTS Multiplex Assay to Identify Dual Action Probes in a Cell Model of Huntington: Aggregate Formation (GFP) | PC12 HttQ103-GFP aggregates, Acumen cytometry, 40 h | Potency, µM (doses to about 46.1 µM), hits mostly inhibitors | 220,000 compounds, 1.1% hits | AID 1688, 2009; also: nearly all actives have a fitted effect of over 60% in size
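Read-out: GFP aggregate count by laser scanning cytometer (488 nm excitation, 500-530 nm emission, 1–25 µm objects >6 SD above background). Cells: PC12, inducible HTTex1-Q103-GFP, 100 nM tebufenozide; compounds titrated.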
PNC inhibitor = High Content Assay for Compounds that inhibit the Assembly of the Perinucleolar Compartment. PC3M PTB-GFP, PNC prevalence imaging, 16 h; active compounds read low. activity change (PNC), negative = inhibition, % at 10 µM. 140,000 compounds, 3.1% hits;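 active = readout at or below -70, meaning at least 70% loss of cells showing the perinucleolar compartment, a nuclear body marking cancer cells; inconclusive = readout between -30 and a set limit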
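PC3M cells stably expressing PTB-GFP, 750–1000 cells/well, treated 16 h at 37 °C with compound (23 nl of library stock), in duplicate. After paraformaldehyde fixation and Hoechst stain, imaged at 20x; PNC prevalence scored by image analysis.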
Large screens that a line does not name were inactive. Unless noted, calls follow the shape of the dose curve; as a rule, active = well fitted curve in the direction sought with a large enough effect; inconclusive = small, poorly fitted or top-dose-only effect, or another doubt; inactive = no such curve, though single readings can be large; an effect the other way counts as inactive or inconclusive.

CC(=O)c1ccc(NC(=O)C2CC(=O)N(Cc3ccccc3)C2)cc1 (centres undefined)	none
CCc1nnc(NC(=O)CSc2nnc(-c3ccoc3C)n2-c2cccc(C)c2)s1	PNC inhibitor -96
COc1ccc(CN(CCC(c2ccccc2)C2CCOC(C)(C)C2)C(C)=O)cc1 (centres undefined)	HTT aggregate 12.6µM
COCc1ccc(O)c2ncccc12	HTT aggregate 11µM
NC(N)=N/N=C\c1ccc(C2CCNCC2)cc1	none (no result: HTT aggregate, PNC inhibitor)
CCOC(=O)N1CCN(C(=O)CN(C2CCCCC2)S(=O)(=O)c2c(C)cc(C)cc2C)CC1	none
CC(C)(C)C1(c2ccccc2)NC(=O)N(CC(=O)N2CCOCC2)C1=O (centres undefined)	none
Cc1[nH]c2ccccc2c1C(c1ccccn1)N1CCCC1 (centres undefined)	none (no result: PNC inhibitor)
CC(=O)Nc1cccc(/C(C)=N/NC(N)=S)c1	none (no result: HTT ATP protect, PNC inhibitor)
COc1ccc(-c2nc3cnc(Nc4ccccc4)nc3n(C[C@H]3CCCO3)c2=O)cc1	none (no result: HTT aggregate, PNC inhibitor)
Cc1c(Cl)c([N+](=O)[O-])nn1CC(=O)N1CCCc2ccccc21	none
CCOC(=O)c1cc(-c2cccs2)nc2c1c(C)nn2-c1ccccn1	none (no result: PNC inhibitor)
COc1ccc(OC2C(=O)N(Cc3ccc(F)cc3)C2c2ccc(OC)c(OC)c2)cc1 (centres undefined)	none
NNC(=O)c1nc(Cl)c(Cl)c(N)c1Cl	none (no result: PNC inhibitor)
CN1C(=O)CCC1(O)c1ccccc1 (centres undefined)	PNC inhibitor inconclusive
c1ccc2[nH]c(SCc3cscn3)nc2c1	PNC inhibitor -103
COc1cccc(-n2c(SCC(=O)Nc3nccs3)nnc2-c2ccoc2C)c1	PNC inhibitor -100
Cn1c(=O)c2c(nc(NCC3CCCO3)n2Cc2cccc(Br)c2)n(C)c1=O (centres undefined)	none
CC1CCc2c(sc(NC(=O)CN3CCN(C(=O)c4ccco4)CC3)c2C#N)C1 (centres undefined)	PNC inhibitor -117
CCOC(=O)C1(CC2CCCCO2)CCN(C(=O)Nc2ccccc2SC)CC1 (centres undefined)	none (no result: PNC inhibitor)
CC(=O)NC1=C(NC2CCS(=O)(=O)C2)C(=O)c2ccccc2C1=O (centres undefined)	none
C[C@H](C(=O)O)c1n[nH]c(=O)c2ccccc12	none
O=[N+]([O-])c1ccc(NCc2ccccn2)nc1	none
O=C(CCl)Nc1ccc(-c2ccccc2)cc1	HTT aggregate 18µM (no result: PNC inhibitor)
COc1ccc(-c2nc(SCC(=O)Nc3cc(C)on3)n[nH]2)cc1	PNC inhibitor inconclusive
CC(c1ccon1)N(C)Cc1cn(C)nc1-c1ccc2c(c1)OCCO2 (centres undefined)	none (no result: PNC inhibitor)
O=C(COc1ccccc1)N1CCN(c2ncnc3c2cnn3-c2ccccc2)CC1	HTT aggregate inconclusive, PNC inhibitor -97.1
COC1=C(N)C(=O)c2nc(-c3nc(C(=O)O)c(C)c(-c4ccc(OC)c(OC)c4O)c3N)ccc2C1=O	PNC inhibitor -114.6 (no result: HTT ATP protect, HTT aggregate)
CCCc1cc(C(=O)Nc2cccc(Cl)c2)no1	none
CC1CC1c1ccc(/C=C(\C#N)C(=O)Nc2ccccc2Cl)o1 (centres undefined)	none
COc1ccnc(CSC(N)=Nc2ccccc2OC)c1	HTT aggregate inconclusive, PNC inhibitor -81.2
Cc1cc(C)c(S(=O)(=O)c2ccccc2C)c(Oc2ccccc2)n1	none
O=C(C1CCCO1)N1CCN(S(=O)(=O)c2cccc3nsnc23)CC1 (centres undefined)	none
COC(=O)Cn1c(=NC(=O)CN2C(=O)CCC2=O)sc2cc(S(N)(=O)=O)ccc21	none
O=C(c1ccco1)N1CCN(C(=O)c2cc(-c3ccccc3)nc3ccccc23)CC1	none
Cc1ccccc1Nc1nnc(SCc2cc([N+](=O)[O-])cc3c2OCOC3)s1	HTT aggregate 18µM
Cc1ccc(-c2csc(NC(=O)Cc3ccc(F)cc3)n2)o1	none (no result: PNC inhibitor)
CC(Sc1nc(N2CCCCC2)c2c(c1C#N)CCCC2)C(=O)O (centres undefined)	PNC inhibitor -117
O=[N+]([O-])c1cc(Cl)c2cccnc2c1O	HTT aggregate inconclusive (no result: PNC inhibitor)
COc1ccc(CCN2C(=S)NC3CC2(C)Oc2ccc([N+](=O)[O-])cc23)cc1OC (centres undefined)	HTT aggregate 10µM
Cc1ccc2cc(C#N)c(SCC(=O)N3CCCc4ccccc43)nc2c1	none
C=CCn1c(SCC(=O)c2ccc(NS(=O)(=O)c3ccccc3)cc2)nnc1-c1cccs1	none
CCCCCC(=O)NNC(=O)Cc1ccc([N+](=O)[O-])cc1	none (no result: PNC inhibitor)
COC(=O)c1c(C)n(-c2ccc(OC)cc2)c2ccc(O)cc12	HTT aggregate 11µM, PNC inhibitor inconclusive
C/C(=N\NC(=O)Cc1csc(N2CCOCC2)n1)c1ccc(Cl)c(Cl)c1	none (no result: PNC inhibitor)
CCOC(=O)N1CCN(S(=O)(=O)c2cc(Br)cc3c2N(C(=O)CC)CC3)CC1	PNC inhibitor inconclusive
CCOc1ccc(OCCN2CCCCC2)cc1	PNC inhibitor -87.6
Oc1c(C(c2ccccn2)N2CCCCC2)cc(Cl)c2cccnc12 (centres undefined)	HTT aggregate 25µM (no result: PNC inhibitor)
O=C(NC1=NCCS1)Nc1ccccc1	none
O=C1/C(=N\S(=O)(=O)c2cccs2)C([n+]2ccccc2)=C([O-])c2ccccc21	none (no result: PNC inhibitor)
CCCN(CCC)c1ccc(CC(=O)NC(C)Cc2ccccc2)cc1 (centres undefined)	none
Cc1[nH]c2ccccc2c1/C=N/NC(=O)CNC(=O)COc1ccccc1	none (no result: PNC inhibitor)
CC(C)c1ccc2c(c1)C1(NN=C(c3ccccc3)S1)C(=O)N2 (centres undefined)	HTT aggregate inconclusive
Cc1nn(C)c(C)c1/C=C(/C(=O)C(C)C)n1cncn1	none (no result: PNC inhibitor)
O=C(CCc1nnc(CCCCc2ccccc2)o1)NCCN1CCCCC1=O	none (no result: PNC inhibitor)
CCn1nnnc1SCC(=O)Nc1ccc(OC)cc1	PNC inhibitor -100
Cn1c(=O)[nH]c(=O)c2c1nc(Br)n2CCCSc1nc2ccccc2o1	none
Cn1c(SCC#N)nnc1-c1ccc2c(c1)OCO2	PNC inhibitor -119
O=C(O)c1cccnc1SCc1cn2cc(Cl)ccc2n1	none (no result: PNC inhibitor)
CC(=O)OCC(=O)c1ccc2ccn(C(C)=O)c2c1	PNC inhibitor -100
CCCNS(=O)(=O)c1ccc(OCC(=O)N(C)Cc2ccccc2)cc1	none (no result: PNC inhibitor)
Cc1cc(C)c(S(=O)(=O)Cc2ccccc2)c(=O)[nH]1	none (no result: PNC inhibitor)
O=C(NC1CCCCC1)N1CCN(c2ncccn2)CC1	PNC inhibitor -83
Cc1ccc2c(Cl)c(C(=O)Nc3cccnc3)sc2c1	none
Cc1cc(Cl)ccc1OCCCC(=O)N1CCCc2ccccc21	PNC inhibitor -93.7
CCOc1ccc(Br)cc1S(=O)(=O)Nc1ccc(C(=O)Nc2ccccc2OC)cc1	PNC inhibitor inconclusive
Cc1ccc(C)c2[nH]c(=O)c(CCNS(=O)(=O)c3ccccc3)cc12	none
O=[N+]([O-])c1cc(Cl)c(O)c2ncccc12	HTT aggregate 7.9µM (no result: PNC inhibitor)
O=C(NN1C(=O)c2ccccc2NC1c1ccc([N+](=O)[O-])o1)c1ccc(Br)cc1 (centres undefined)	HTT ATP protect 6.3µM, HTT aggregate inconclusive (no result: PNC inhibitor)
O=C(NCC1CCCO1)c1onc(CSc2cccc(Cl)c2)c1C(=O)O (centres undefined)	none
Cc1ccc(NC2=C/C(=N\S(=O)(=O)c3cccs3)c3ccccc3C2=O)c(C)c1	HTT aggregate 2.2µM

High-throughput results as filed in PubChem.
